Inconclusive results are not listed. The source made the active and inactive calls.
Molecular target: Glucocorticoid receptor (Homo sapiens) (UniProt P04150)
Experiment: qHTS assay to identify small molecule agonists of the glucocorticoid receptor (GR) signaling pathway (AID 720691; active = well fitted activation curve with a large enough effect in the signal ratio in the repeat runs, not every such curve was filed as active; the % refers to the signal ratio)
Settings: GR-bla HeLa, beta-lactamase reporter ratio, 18 h; series mostly up to 62.4 µM; activation: at the top concentration
Summary of the method: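 qHTS in GR-bla HeLa cells: 4 h settling at 37 C/5% CO2, 18 h compound incubation at 37 C, 2 h LiveBLAzer B/G FRET substrate at room temperature, fluorescence intensity measured.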
% is scaled to controls: 0 for no effect and ±100 for the full control effect.

Glucocorticoid receptor (Homo sapiens), sequence (P04150 whole entry, looked up): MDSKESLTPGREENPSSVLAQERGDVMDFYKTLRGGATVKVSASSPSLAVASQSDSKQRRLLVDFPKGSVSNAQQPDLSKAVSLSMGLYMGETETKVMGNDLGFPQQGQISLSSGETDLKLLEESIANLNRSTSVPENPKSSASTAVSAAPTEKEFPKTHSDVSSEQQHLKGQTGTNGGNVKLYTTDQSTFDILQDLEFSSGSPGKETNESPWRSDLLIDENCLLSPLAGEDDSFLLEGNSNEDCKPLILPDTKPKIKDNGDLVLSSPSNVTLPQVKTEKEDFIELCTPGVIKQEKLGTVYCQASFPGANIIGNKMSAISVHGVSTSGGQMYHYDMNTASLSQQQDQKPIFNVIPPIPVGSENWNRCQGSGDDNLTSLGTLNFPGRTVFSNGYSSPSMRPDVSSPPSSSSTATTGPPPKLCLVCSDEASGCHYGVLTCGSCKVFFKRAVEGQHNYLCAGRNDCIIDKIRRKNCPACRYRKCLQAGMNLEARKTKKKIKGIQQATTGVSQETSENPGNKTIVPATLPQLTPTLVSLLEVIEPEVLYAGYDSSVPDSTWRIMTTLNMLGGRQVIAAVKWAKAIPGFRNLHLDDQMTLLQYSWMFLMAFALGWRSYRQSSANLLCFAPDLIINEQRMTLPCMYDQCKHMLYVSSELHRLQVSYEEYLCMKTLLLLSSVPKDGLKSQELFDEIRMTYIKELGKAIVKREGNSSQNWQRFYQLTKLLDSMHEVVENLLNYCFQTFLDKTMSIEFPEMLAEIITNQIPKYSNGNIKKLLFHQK

| Structure (SMILES) | activation | Potency |
| --- | --- | --- |
| COc1nc(C)nc(NC(=O)NS(=O)(=O)c2ccccc2OCCCl)n1 | -0.829% (inactive) | – |
| CCCCNC(=S)NCCCC | -2.2% (inactive) | – |
| CC(C)(C)c1cccc(O)c1 | -0.614% (inactive) | – |
| O=C1CCC(C2CCCCC2)CC1 | -8.51% (inactive) | – |
| COC(=O)c1ccc2cc(C(=O)OC)ccc2c1 | -3.31% [at 29.2 µM] (inactive) | – |
| CCCc1c2oc(C(=O)O)cc(=O)c2cc2c(=O)cc(C(=O)O)n(CC)c12 | 0.0064% (inactive) | – |
| CC(CNC1CCCCC1)OC(=O)c1ccccc1 (stereo unspecified) | 0.257% [at 29.2 µM] (inactive) | – |
| CC(C)OC(C)C | -0.298% [at 79.2 µM] (inactive) | – |
| OCCN(CCO)c1ccccc1 | -2.03% (inactive) | – |
| O=C(C(Cl)Cl)N1CCOC12CCCCC2 | -8.59% (inactive) | – |
| CCCCCCCCCC#N | 2.6% (inactive) | – |
| C[C@@H](N)C(=O)O | 2.39% (inactive) | – |
| O=C1N(c2ccccc2)c2ccccc2C1(Cc1ccncc1)Cc1ccncc1 | 0.728% (inactive) | – |
| C=CCc1cc(OC)c(O)c(C(=O)NCCO)c1 | -2.67% (inactive) | – |
| CCc1cc(Cl)c(OC)c(C(=O)NC[C@@H]2CCCN2CC)c1O | – | inactive |
| CCCCOc1cc(C(=O)NCCN(CC)CC)c2ccccc2n1 | -2.42% [at 29.2 µM] (inactive) | – |
| CCCCNCCCC | -0.194% (inactive) | – |
| CC(C)c1ccccc1 | -3.06% [at 79.2 µM] (inactive) | – |
| CC/C=C\CCOC(=O)C(C)C | -3.2% (inactive) | – |
| Cc1cc(S(=O)(=O)O)c(N)cc1Cl | -2.91% [at 79.2 µM] (inactive) | – |
| COc1cc(N)c(Cl)cc1C(=O)NC1CCN(Cc2ccccc2)CC1 | -0.672% [at 29.2 µM] (inactive) | – |
| CCOC(=O)C1CC(=O)C(=C(O)C2CC2)C(=O)C1 (stereo unspecified) | 0.689% (inactive) | – |
| O=S(=O)(O)C(F)(F)F | 10.8% (inactive) | – |
| O=c1[nH]cnc2c1ncn2[C@@H]1O[C@H](CO)[C@@H](O)[C@H]1O | 0.484% (inactive) | – |
| CC1(C)S[C@@H]2[C@H](NC(=O)C(C(=O)O)c3ccccc3)C(=O)N2[C@H]1C(=O)O (stereo partly specified) | 0.546% (inactive) | – |
| CCCCCCCCOC(=O)CCCCCCCCC(=O)OCCCCCCCC | -0.375% (inactive) | – |
| O=C1C=CC(=O)O1 | -0.674% [at 79.2 µM] (inactive) | – |

Molecular target: Glucocorticoid receptor (Homo sapiens) (UniProt P04150)
Experiment: qHTS assay to identify small molecule antagonists of the glucocorticoid receptor (GR) signaling pathway (AID 720692; active = well fitted inhibition curve with a large enough effect in the signal ratio in the repeat runs, not every such curve was filed as active; the % refers to the signal ratio)
Settings: GR-bla HeLa, beta-lactamase FRET ratio, dexamethasone-stimulated, 18 h; series mostly up to 58.5 µM; activity change, negative = inhibition: at the top concentration
Summary of the method: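 Inhibition of glucocorticoid signalling is measured in HeLa cells with a GRE-controlled beta-lactamase reporter; cells are co-treated with compound and 5 nM dexamethasone (final) for 18 h before FRET substrate readout.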

| Structure (SMILES) | activity change, negative = inhibition | Potency |
| --- | --- | --- |
| COc1nc(C)nc(NC(=O)NS(=O)(=O)c2ccccc2OCCCl)n1 | -12.4% (inactive) | – |
| CCCCNC(=S)NCCCC | -1.04% (inactive) | – |
| CC(C)(C)c1cccc(O)c1 | -2.24% (inactive) | – |
| O=C1CCC(C2CCCCC2)CC1 | -22.6% (inactive) | – |
| COC(=O)c1ccc2cc(C(=O)OC)ccc2c1 | -6.27% [at 27 µM] (inactive) | – |
| CCCc1c2oc(C(=O)O)cc(=O)c2cc2c(=O)cc(C(=O)O)n(CC)c12 | 0.094% (inactive) | – |
| CC(CNC1CCCCC1)OC(=O)c1ccccc1 (stereo unspecified) | 15.2% [at 27 µM] (inactive) | – |
| CC(C)OC(C)C | -9.58% [at 78.9 µM] (inactive) | – |
| OCCN(CCO)c1ccccc1 | 1.48% (inactive) | – |
| O=C(C(Cl)Cl)N1CCOC12CCCCC2 | -6.73% (inactive) | – |
| CCCCCCCCCC#N | -4.1% (inactive) | – |
| C[C@@H](N)C(=O)O | 26.2% (inactive) | – |
| O=C1N(c2ccccc2)c2ccccc2C1(Cc1ccncc1)Cc1ccncc1 | -22.1% (inactive) | – |
| C=CCc1cc(OC)c(O)c(C(=O)NCCO)c1 | -4.27% (inactive) | – |
| CCc1cc(Cl)c(OC)c(C(=O)NC[C@@H]2CCCN2CC)c1O | – | inactive |
| CCCCNCCCC | -1.44% (inactive) | – |
| CC(C)c1ccccc1 | -4.26% [at 78.9 µM] (inactive) | – |
| Cc1cc(S(=O)(=O)O)c(N)cc1Cl | 12.6% [at 78.9 µM] (inactive) | – |
| COc1cc(N)c(Cl)cc1C(=O)NC1CCN(Cc2ccccc2)CC1 | 1.7% [at 27 µM] (inactive) | – |
| CCOC(=O)C1CC(=O)C(=C(O)C2CC2)C(=O)C1 (stereo unspecified) | -3.52% (inactive) | – |
| O=c1[nH]cnc2c1ncn2[C@@H]1O[C@H](CO)[C@@H](O)[C@H]1O | -0.15% (inactive) | – |
| CC1(C)S[C@@H]2[C@H](NC(=O)C(C(=O)O)c3ccccc3)C(=O)N2[C@H]1C(=O)O (stereo partly specified) | -5.49% (inactive) | – |
| CCCCCCCCOC(=O)CCCCCCCCC(=O)OCCCCCCCC | -8.12% (inactive) | – |
| O=C1C=CC(=O)O1 | -6.4% [at 78.9 µM] (inactive) | – |

— PubChem BioAssay (Tox21)
